# Assay outcomes (PubChem)
# This is a sample that favours compounds with a hit; in the whole collection about 19% have one here.
# IL-1B inflam inh: qHTS for Inhibitors of Inflammasome Signaling: IL-1-beta AlphaLISA Primary Screen | THP-1 LPS/ATP IL-1B secretion, AlphaLISA, 16 h; hits give low values | activity change, % at 57.5 µM | actives 4.7% (n = 360,000) | AID 743279, 2014; in the data active = activity change below about -50%; inconclusive = mostly about -30% to -49%
#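 THP-1 cells pretreated 1 hr with compounds (up to 57.5 uM final), then stimulated with LPS (250 ng/mL final) plus ATP (1.25 mM final); secreted IL-1B measured by AlphaLISA after 16 hr, decreased signal indicating inhibition.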
# TDP1 cell CPT: qHTS for Inhibitors of human tyrosyl-DNA phosphodiesterase 1 (TDP1): qHTS in cells in presence of CPT | chicken DT40 Tdp1-/-;hTDP1 cells + 20 nM CPT, ATP luminescence, 48 h | Potency, µM (titrated, usually from 46.2 µM), actives largely listed as inhibitors | actives 12% (n = 420,000) | AID 686979, 2013; also: nearly all actives have a fitted effect of over 55% in size
#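 Cell growth measured by CellTiter-Glo luminescence after a minimum 48 h, 37 C compound exposure with 20 nM CPT in Tdp1-knockout DT40 cells stably expressing hTDP1, seeded 400/well; qHTS titration format.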
# TDP1 cell noCPT: qHTS for Inhibitors of human tyrosyl-DNA phosphodiesterase 1 (TDP1): qHTS in cells in absence of CPT | DT40 Tdp1-/- hTDP1 cells, no CPT, ATP luminescence, 48 h | Potency, µM (top dose mostly 46.2 µM), most hits filed as inhibitors | actives 15% (n = 420,000) | AID 686978, 2013; also: nearly all actives have a fitted effect of over 55% in size
#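 Seeded 400 DT40-hTDP1 cells/well (vehicle DMSO, no 20 nM CPT); pinned compounds; ≥48 hr at 37 °C; CellTiter-Glo luminescence as viability measure.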
# HT1080 IDH1KD tx: qHTS for induction of synthetic lethality in tumor cells producing 2HG: qHTS for the HT-1080-IDH1KD cell line; actives 2% (n = 360,000); AID 686971, 2013; HT-1080 IDH1 knockdown viability, ATP luminescence, 48 h; Potency, µM (highest dose often 46.1 µM), most hits filed as cytotoxic
#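 In this qHTS, HT-1080 cells depleted of IDH1 are exposed for 48 h at 37 °C to compound titrations. Toxicity is scored from CellTiter-Glo luminescence, with DMSO as full viability and medium alone as none.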
# ELG1 repair inh: qHTS screen for small molecules that inhibit ELG1-dependent DNA repair in human embryonic kidney (HEK293T) cells expressing luciferase-tagged ELG1. AID 504467, 2011. actives 2.3% (n = 330,000). Potency, µM (series often up to 46.1 µM), most hits filed as inhibitors. HEK293T ELG1-luciferase reporter, luminescence, 16 h; DNA damage induced by 5-fluorouridine; also: nearly all actives have a fitted effect of over 55% in size
#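 Reporter activity after DNA damage by 5-fluorouridine is monitored. Compound-treated cells incubate 16 hr at 37 °C, then ONE-Glo is added for 30 min before luminescence reading.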
# HT1080NT lethal: qHTS for induction of synthetic lethality in tumor cells producing 2HG: qHTS for the HT-1080-NT fibrosarcoma cell line. HT-1080-NT fibrosarcoma viability, CellTiter-Glo ATP luminescence, 48 h. Potency, µM (highest dose often 46.1 µM), usual class: cytotoxic. actives 1.6% (n = 360,000);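 also: NT is the 2HG producing partner of a matched IDH1 knockdown line; nearly all actives have a fitted effect of over 55% in size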
#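 Compounds were tested in concentration-response format on HT-1080-NT cells for 48 hours at 37 degrees C. Cell viability came from CellTiter-Glo luminescence; curves were classified by r2, response magnitude and activity.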
# Hits are given with their value; i = inactive; ? = inconclusive; nt = no result given; ! = repeats disagree. Unless noted, calls follow the shape of the dose curve; as a rule, active = well fitted curve in the direction sought with a large enough effect; inconclusive = small, poorly fitted or top-dose-only effect, or another doubt; inactive = no such curve, though single readings can be large; an effect the other way counts as inactive or inconclusive.
SMILES,IL-1B inflam inh,TDP1 cell CPT,TDP1 cell noCPT,HT1080 IDH1KD tx,ELG1 repair inh,HT1080NT lethal
CCN1CCOC(CC(=O)Nc2cccc([N+](=O)[O-])c2)C1=O (centres undefined),nt,?,?,i,?,i
CCCCn1cc2c(c1-c1ccccc1Br)c(=O)n(C)c(=O)n2C,nt,23µM,16µM,nt,nt,nt
CCSC(=S)c1c(C)[nH]n(-c2ccccc2)c1=O,i,15µM,13µM,?,?,?
Cn1c(=O)c(-c2cccc(C#N)c2)nc2cnc(Oc3ccccc3)nc21,nt,i,i,nt,nt,nt
COCc1cc(C)nc(SCC(=O)Nc2ccc(C)c(C)c2)c1C#N,i,i,i,i,?,i
O=C(NCc1ccc2c(c1)CCN2C(=O)c1ccc(F)cc1)c1ccco1,nt,21µM,?,nt,nt,nt
COc1cc(S(=O)(=O)NCc2ccncc2)ccc1Br,i,8.2µM,9.2µM,i,?,?
CC(C)c1ccc(C(CC(=O)O)N2Cc3ccccc3C2=O)cc1 (centres undefined),i,i,i,i,i,i
CCOC(=O)/C(C#N)=C/c1cc2ccccc2nc1N1CCOCC1,i,i,i,i,i,i
CCCc1c(C(=O)N/N=C(\C)c2ccc(O)cc2)nnn1-c1nonc1N,?,i,i,i,i,i
Cc1ccc(CCNC(=O)c2c[nH]c3ccc(S(=O)(=O)Nc4cccc(C(F)(F)F)c4)cc3c2=O)cc1,nt,20.6µM,?,nt,nt,nt
CO/N=C/c1ccc(Oc2ccc([N+](=O)[O-])cc2[N+](=O)[O-])c(OC)c1,i,?,16µM,?,i,?
CSc1nc2cc(Oc3cccc(Cl)c3Cl)c(Cl)cc2[nH]1,i,?,?,?,nt,9.2µM
Cn1c(SCC(=O)Nc2ccc3nc(SCC(=O)N4CCCC4)sc3c2)nnc1-c1ccc(N)cc1,i,?,?,i,8.2µM,i
COc1ccc(C/C(O)=C(\C#N)c2nc3ccccc3[nH]2)cc1OC,i,i,i,i,?,i
CCn1c(CN2CCC(C)CC2)nc2cc(NC(=O)COc3ccc(Cl)c(C)c3)ccc21,nt,6.5µM,5.2µM,nt,nt,nt
COc1ccc(CCNS(=O)(=O)c2ccc(F)c(C(=O)Nc3ccc(Cl)cc3)c2)cc1OC,nt,29.1µM,20.6µM,nt,nt,nt
CC1=CC(C)(C)[N+](C)(C)c2ccc(C)cc21,i,?,18µM,i,i,i
Cc1ccc(Cl)cc1-n1c(CCC(=O)O)ccc1-c1cccs1,nt,i,i,nt,nt,nt
C#CCn1c(=NC(=O)c2cccs2)sc2cccc(OC)c21,i,?,13µM,i,i,i
O=C(/C=C/c1ccccc1)Nc1cccc(S(=O)(=O)Nc2ccccc2F)c1,-54,15µM,15µM,i,i,i
COc1ccc(C(=O)Nc2cccc(OC)c2)cc1,i,i,?,i,?,i
CS(=O)(=O)c1ccc2nc(NC(=O)c3cccs3)sc2c1,i,12µM,?,23µM,?,?
COc1ccccc1NC(=O)CCNS(=O)(=O)c1ccc2c(c1)CC(C)N2C(=O)C1CC1 (centres undefined),i,?,?,i,i,i
CCc1nnc(NC(=O)CCN(c2cc(C)cc(C)c2)S(=O)(=O)c2ccc(Cl)cc2)s1,i,?,18.4µM,i,i,i
SMILES,IL-1B inflam inh,TDP1 cell CPT,TDP1 cell noCPT,HT1080 IDH1KD tx,ELG1 repair inh,HT1080NT lethal
COc1ccc(C(=O)NCCc2nnc3ccc(SCC(=O)Nc4ccccc4)nn23)cc1,i,i,?,i,?,i
C[C@H](CO)N1C[C@H](C)[C@H](CN(C)S(=O)(=O)c2ccccc2)Oc2c(NS(C)(=O)=O)cccc2C1=O,i,i,i,i,i,i
O=C(c1ccccc1)N1CCN(c2ccc([N+](=O)[O-])c(N3CCOCC3)c2)CC1,i,?,?,i,i,i
CCOC(=O)c1cc(CC)sc1/N=C/c1c(O)ccc2ccccc12,i,i,?,18µM,i,i
O=C(NCCc1csc(-c2cccnc2)n1)c1cccc2ccccc12,i,16µM,23µM,i,?,i
CN(CCO)C(=O)c1cn(C2CCN(Cc3cccc(C(F)(F)F)c3)CC2)nn1,nt,i,i,nt,nt,nt
CCCN(CCC)CCCNC(=O)C1CCN(S(=O)(=O)c2cccc3nsnc23)CC1,i,i,i,i,i,i
Cc1ccccc1C(=O)Nc1ccc(Cl)cn1,i,16.4µM,20.6µM,i,?,i
CCc1ccc(/C=N/NC(=O)c2cc(-c3ccccc3OC)nc3ccccc23)s1,i,4.1µM,12µM,i,18µM,i
Cc1cc(NC(=O)CCC(=O)N(Cc2ccco2)C(C(=O)NC2CCCC2)c2ccccc2C)no1 (centres undefined),i,23.1µM,23.1µM,i,?,i
COC(=O)C1=C(C)NC(C)=C(C(=O)OCC(C)C)C1c1ccccc1[N+](=O)[O-] (centres undefined),-65.0,6.51µM,5.17µM,25.9µM,nt,16.4µM
CCc1ccc(C2=Nn3c(nnc3-c3cccs3)SC2)cc1,i,?,21µM,?,i,i
Cc1cccc(NC(=O)CSc2cccc3cccnc23)c1C,i,i,i,i,i,i
Cc1nc2ccccc2c(=O)n1/N=C/c1c(O)ccc2oc3c(c12)CCCC3,i,20.6µM,18.4µM,i,?,i
CC1(C)CC[C@]2(C(=O)n3ccnc3)CC[C@]3(C)[C@H](C(=O)C=C4[C@@]5(C)C=C(C#N)C(=O)C(C)(C)[C@@H]5CC[C@]43C)[C@@H]2C1,-100,0.58µM,0.65µM,3.7µM,nt,4.1µM
c1ccc(-c2ncc(CSc3nncn3-c3ccccc3)s2)cc1,i,?,18.4µM,i,i,i
CCc1ccc(NC(=O)C2CCN(c3cc(C)nc4c(-c5ccc(Cl)cc5)c(C)nn34)CC2)cc1,nt,i,i,nt,nt,nt
